Screening data: PubChem, National Center for Advancing Translational Sciences (NCATS)
Shown are actives, neighbours in structure and some others; about 7.2% of the full set was active somewhere.
Luciferase inh = Photinus pyralis luciferase inhibition; Potency, µM (series often up to 115 µM), actives largely listed as inhibitors; purified P. pyralis luciferase, luminescence, biochemical; P08659; AID 1347043; hit rate 2.5% among 76,000; further: nearly all actives have a fitted effect of over 65% in size
Target sequence (P08659 whole entry, looked up): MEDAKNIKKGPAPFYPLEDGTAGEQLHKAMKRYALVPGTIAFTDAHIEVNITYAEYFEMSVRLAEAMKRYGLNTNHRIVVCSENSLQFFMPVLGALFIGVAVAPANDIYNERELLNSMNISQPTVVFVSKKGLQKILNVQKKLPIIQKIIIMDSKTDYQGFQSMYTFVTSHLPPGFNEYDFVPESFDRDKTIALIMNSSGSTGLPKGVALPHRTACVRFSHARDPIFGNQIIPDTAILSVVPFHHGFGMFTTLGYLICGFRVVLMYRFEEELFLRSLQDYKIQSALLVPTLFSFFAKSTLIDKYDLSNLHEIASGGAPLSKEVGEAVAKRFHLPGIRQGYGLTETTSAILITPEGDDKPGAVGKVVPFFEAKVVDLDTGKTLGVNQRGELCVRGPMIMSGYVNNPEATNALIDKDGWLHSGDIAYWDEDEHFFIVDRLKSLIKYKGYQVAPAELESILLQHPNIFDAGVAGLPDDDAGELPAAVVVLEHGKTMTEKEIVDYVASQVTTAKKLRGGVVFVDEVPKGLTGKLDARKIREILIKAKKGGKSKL
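Cell-free enzyme assay, 10nM P. pyralis luciferase, luciferin and ATP each at 10uM. Inhibition profiled over a 6-point titration, read as luminescence.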
SNCA viab count = reduces viability of HEK-293 SNCA reporter cells; HEK-293-SNCA-luc viability, GF-AFC fluorescence, 24 h; Potency, µM (series often up to 57.1 µM), usual class: cytotoxic; AID 1671193; hit rate 0.12% among 150,000; further: nearly all actives have a fitted effect of over 30% in size
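Cytotoxicity counterscreen: after 24 h compound treatment of genome-edited SNCA-luciferase HEK-293 cells, live-cell protease substrate GF-AFC read by fluorescence after 30 min; activity scaled between DMSO (0%) and medium-only (-100%), curves Hill-fitted.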
3T3 cytotox = kills NIH 3T3 cells; NIH 3T3 viability, CellTiter-Glo ATP luminescence, 48-72 h; Potency, µM (doses to about 96.7 µM), actives largely listed as inhibitors; hit rate 4.3% among 94,000; further: nearly all actives have a fitted effect of over 55% in size
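First NIH 3T3 cells are plated at 400 cells/well; next compound is pinned in; then plates incubate 48 or 72 hr at 37 °C; finally CellTiter-Glo is added and luminescence read after 10 min.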
HEK293 tox = HEK 293 cell cytotoxicity; hit rate 6.6% among 94,000; HEK 293 viability, ATP luminescence (CellTiter-Glo), 48-72 h; Potency, µM (doses to about 115 µM), usual class: inhibitors; AID 1345083; further: nearly all actives have a fitted effect of over 60% in size
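HEK 293 cells at 250 cells/well were exposed to compounds by pintool transfer for 48 or 72 hr at 37 degree Celsius, 5% CO2. Viability was read as ATP-coupled luminescence with CellTiter-Glo after 10 min at room temperature.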
SNCA expr inh = SNCA gene expression inhibition | HEK-293 SNCA-luciferase knock-in, luminescence, 24 h | Potency, µM (titrated, usually from 57.2 µM), usual class: inhibitors | hit rate 0.17% among 140,000 | AID 1671194; further: nearly all actives have a fitted effect of over 45% in size
NPR1 antag = antagonists of human natriuretic peptide receptor Npr1 | P16066 | HEK293 hNpr1 GloSensor cGMP, ANP-stimulated luminescence | Potency, µM (series often up to 46.3 µM), actives largely listed as inhibitors | hit rate 1.6% among 76,000; calls by dose curve; further: nearly all actives have a fitted effect of over 60% in size
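Compound pre-incubated 30 min at room temperature on GloSensor-loaded HEK293 cells stably carrying hNpr1 and the pGS-40F cGMP biosensor. Stimulation uses hNppA at 0.1 nM final; luminescence is taken at baseline and 20 min post-agonist.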
Hits are given with their value; 0 = inactive; ? = inconclusive; - = not tested or not shown. Unless noted, the call rests on the fitted dose curve; in most records, active means well fitted curve in the direction sought with a large enough effect; inconclusive means small, poorly fitted or top-dose-only effect, or another doubt; inactive means no such curve, though single readings can be large; an effect the other way counts as inactive or inconclusive.

SMILES	Luciferase inh	SNCA viab count	3T3 cytotox	HEK293 tox	SNCA expr inh	NPR1 antag
CC[C@H]1CN2CC[C@H]1C[C@@H]2CNC(=O)Nc1cc(OC)cc(OC)c1	0	0	?	0	0	0
COc1cc2c(cc1OCc1ccncc1)NC(=O)C21CCN(Cc2ccccc2)CC1	0	0	79µM	100µM	0	0
C=CCNC(=O)NC[C@H]1C[C@@H]2CCN1C[C@@H]2c1cc(C(CC)CC)nc(-c2ccncc2)n1	0	0	?	?	0	0
O=C(c1ccn[nH]1)N1[C@H]2CC[C@@H]1c1cnc(-c3ccccc3)nc1C2	0	0	0	0	0	0
COc1ccc(NC(=O)NC[C@H]2C[C@@H]3CCN2C[C@@H]3c2cc(C3CCCC3)nn2C)cc1	0	0	?	?	0	0
Cn1nc(-c2ccc3ccccc3c2)cc1[C@H]1CN2CC[C@H]1C[C@@H]2COC(=O)Nc1ccccc1	?	?	18µM	20µM	?	0
COc1cc2c(cc1OC1CCCC1)NC(=O)C21CCN(Cc2ccncc2)CC1	0	0	?	?	0	0
O=C(Nc1ccccc1)N1[C@H]2CC[C@@H]1c1cncnc1C2	0	0	0	0	0	0
COc1cc2c(cc1-c1cnn(C)c1)NC(=O)C21CCN(C(C)=O)CC1	0	0	32µM	0	0	0
COc1ccc(NC(=O)OC[C@H]2C[C@@H]3CCN2C[C@@H]3c2cc(-c3ccccc3OC)nn2C)cc1	0	0	0	0	0	0
COc1ccc(NC(=O)N2[C@H]3CC[C@@H]2c2cnc(-c4ccccc4)nc2C3)cc1OC	0	0	0	?	0	0
CCC(CC)c1cc([C@H]2CN3CC[C@H]2C[C@@H]3CNC(C)=O)nc(-c2ccncc2)n1	0	0	45µM	100µM	0	?
CC(C)c1ccc(NC(=O)OC[C@H]2C[C@@H]3CCN2C[C@@H]3c2cc(C3CCCC3)nc(-c3ccncc3)n2)cc1	?	?	4.5µM	3.5µM	?	0
COc1cc2c(cc1OCC1CC1)NC(=O)C21CCN(Cc2cccc(O)c2)CC1	?	0	?	89µM	0	0
CSc1nccc(N2CCC3(CCCN(CC4CC4)C3)C2)n1 (centres undefined)	0	0	0	0	0	0
COc1ccc(NC(=O)OC[C@H]2C[C@@H]3CCN2C[C@@H]3c2cc(C3CCCC3)nc(-c3ccncc3)n2)cc1	0	?	?	14µM	0	?
CN1CCCCC1Cn1cc(C(=O)c2cc([N+](=O)[O-])ccc2I)c2ccccc21 (centres undefined)	-	24µM	-	-	-	-
Cn1nc(C2CCCCC2)cc1[C@H]1CN2CC[C@H]1C[C@@H]2CO	0	0	?	?	?	0
COc1cc2c(cc1OCC1CC1)NC(=O)C21CCN(Cc2ccccc2O)CC1	0	0	40µM	?	0	0
COc1ccc(OC)c(NC(=O)Cn2cc(C(=O)c3ccccc3F)c3ccccc32)c1	-	0	-	-	0	-
CC(C)CN(Cc1cccnc1)C1CN(C(=O)COc2ccc(F)cc2)C1	0	0	32µM	?	0	0
Cc1nc(-c2ccccc2Br)cc([C@H]2CN3CC[C@H]2C[C@@H]3CNC(=O)c2ccc(N(C)C)cc2)n1	0	0	?	28µM	0	0
COc1cc2c(cc1OCc1ccncc1)NC(=O)C21CCN(Cc2cccc(O)c2)CC1	0	0	?	?	0	0
COc1cc2c(cc1OCc1ccccc1)NC(=O)C21CCN(C(=O)c2cccnc2)CC1	0	0	?	50µM	0	?
COc1cc2c(cc1OCC1CC1)NC(=O)C21CCN(Cc2ccncc2)CC1	0	0	0	?	0	0
SMILES	Luciferase inh	SNCA viab count	3T3 cytotox	HEK293 tox	SNCA expr inh	NPR1 antag
CC[C@H]1CN2CC[C@H]1C[C@@H]2COC(=O)Nc1cc(OC)cc(OC)c1	0	0	?	100µM	0	0
Cc1nc(-c2ccc(N(C)C)cc2)cc([C@H]2CN3CC[C@H]2C[C@@H]3COC(=O)Nc2ccc(C(C)C)cc2)n1	?	?	3.5µM	3.5µM	?	?
COc1cc2c(cc1OCC1CC1)NC(=O)C21CCN(C(=O)c2cccc(O)c2)CC1	0	0	0	?	0	0
O=C(NC1CCCCC1)[C@H]1CN2CCC1C[C@@H]2Cn1cc(COc2ccccc2)nn1 (some centres undefined)	0	0	0	0	0	0
O=C(NCc1ccc(F)cc1)[C@H]1CN2CCC1C[C@@H]2Cn1cc(CO)nn1 (some centres undefined)	0	0	0	0	0	0
CCOC(=O)[C@H]1CN(C(=O)CC(C)(C)C)[C@]2(C)C(=O)N(CC3CC3)c3ccccc3[C@H]12	-	0	?	?	0	-
CN1c2ncccc2CN(Cc2ccccn2)CC[C@H]1CO	0	0	0	?	0	0
COc1cc2c(cc1OC1CCCC1)NC(=O)C21CCN(Cc2cccc(O)c2)CC1	0	0	25µM	89µM	0	0
COc1cc2c(cc1-c1cccnc1)NC(=O)C21CCN(C(C)=O)CC1	0	0	?	0	?	0
O=C(Nc1ccccc1)OC[C@H]1C[C@@H]2CCN1C[C@@H]2c1cc(C2CCCC2)nc(-c2ccncc2)n1	?	?	7.9µM	4µM	?	?
COc1cc2c(cc1OCc1ccccc1)NC(=O)C21CCN(Cc2cccc(O)c2)CC1	?	0	22µM	35µM	0	0
COc1ccc(CC(=O)N2[C@H]3CC[C@@H]2c2cnc(-c4ccccc4)nc2C3)cc1OC	0	0	0	?	0	0
CC(C)c1ccc(NC(=O)OC[C@H]2C[C@@H]3CCN2C[C@@H]3c2cc(C3CCCCC3)nn2C)cc1	0	?	22µM	14µM	?	0
COc1cc2c(cc1OC1CCCC1)NC(=O)C21CCN(C(=O)c2ccccc2)CC1	0	0	?	?	0	0
CN(C)c1ccc(C(=O)NC[C@H]2C[C@@H]3CCN2C[C@@H]3CN2CCc3ccccc3C2)cc1	0	0	32µM	89µM	0	0
Cc1nc(-c2cccs2)cc([C@H]2CN3CC[C@H]2C[C@@H]3CNC(=O)c2ccc(C(F)(F)F)cc2)n1	0	0	?	?	0	0
Cc1nc(-c2ccccc2Br)cc([C@H]2CN3CC[C@H]2C[C@@H]3CNC(=O)c2ccc(C(C)(C)C)cc2)n1	0	?	25µM	10µM	?	0
COc1cc2c(cc1-c1ccc(O)c(F)c1)NC(=O)C21CCN(C(C)=O)CC1	0	0	28µM	0	0	0
Cc1ccc(C(=O)NC[C@H]2C[C@@H]3CCN2C[C@@H]3c2cc(-c3ccccc3Br)nc(C)n2)cc1	0	0	?	?	0	0
